# Compound activity as filed in PubChem BioAssay.
# A selection: hits, their analogues and other compounds. The true share with any hit is near 17%.
# S2 tox = reduces viability in counter-screen for ATXN expression inhibitors. S2 cells (HEK-293 line with an ATXN2-luciferase reporter) viability, CellTiter-Fluor protease fluorescence, 24 h. Potency, µM (doses to about 56.7 µM), actives largely listed as cytotoxic. 400,000 tested, 0.49% active; also: nearly all actives have a fitted effect of over 40% in size
# HepG2 viability = HepG2 cytotoxicity, counter-screen for TGF-b inhibitors | Potency, µM (doses to about 46.1 µM), for inactives: at the top dose activity change, negative = cytotoxicity, actives largely listed as cytotoxic | 410,000 tested, 0.76% active | HepG2 CAGA-GFP viability, ATP luminescence, 18 h
#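 HepG2 CAGA-GFP cells (1000/well, DMEM with 1% FBS) received compound, then TGF-beta at 500 pg/mL final, and were incubated 18 hours at 37 degrees C. Viability was read by CellTiter-Glo luminescence. Media-only wells were set as complete cell-killing and DMSO as no toxicity.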
# ATXN2 expr inh = reduces ATXN2 reporter expression in HEK-293 cells; HEK-293 ATXN2-luciferase reporter, luminescence, 24 h; Potency, µM (titrated, usually from 57 µM), for inactives: at the highest dose activity change, negative = inhibition, usual class: inhibitors; AID 1745845; 360,000 tested, 0.72% active; also: % is scaled to controls: 0 for no effect and ±100 for the full control effect; nearly all actives have a fitted effect of over 55% in size
#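 qHTS (up to 57 uM final) was run with 24 h compound exposure of reporter cells at 37 °C. Each well was multiplexed: SteadyGlo luminescence measured ATXN2-luciferase expression after a fluorogenic Gly-Phe-AFC viability readout (25 uM final).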
# DT40 TDP1 CPT = growth inhibition of DT40 Tdp1-/-;hTDP1 cells with camptothecin (screen for TDP1 inhibitors) | chicken DT40 Tdp1-/-;hTDP1 cells + 20 nM CPT, ATP luminescence, 48 h | Potency, µM (highest dose often 46.2 µM), for inactives: at the top dose activity change, negative = growth inhibition, actives largely listed as inhibitors | 420,000 tested, 12% active; also: % is scaled to controls: 0 for no effect and ±100 for the full control effect; nearly all actives have a fitted effect of over 55% in size
#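 Chicken DT40 Tdp1-/- cells complemented with human TDP1, 400 cells/well, exposed to compounds plus 20 nM camptothecin for at least 48 h at 37 C; viability read as ATP content by CellTiter-Glo luminescence.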
# TDP1 cell noCPT = qHTS for Inhibitors of human tyrosyl-DNA phosphodiesterase 1 (TDP1): qHTS in cells in absence of CPT; DT40 Tdp1-/- hTDP1 cells, no CPT, ATP luminescence, 48 h; Potency, µM (doses to about 46.2 µM), for inactives: top-dose activity change, negative = growth inhibition, usual class: inhibitors; 420,000 tested, 15% active; also: % is scaled to controls: 0 for no effect and ±100 for the full control effect; nearly all actives have a fitted effect of over 55% in size
#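 Cells were dispensed at 400 per well, compounds added by pin tool, plates incubated ≥48 hr at 37 °C, then CellTiter-Glo added for 30 min at room temperature before luminescence reading. Line: DT40 Tdp1-/- complemented with hTDP1; camptothecin omitted.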
# TGFb inhibitor = blocks TGF-b signaling; HepG2 CAGA-GFP TGF-b/SMAD3 reporter, GFP fluorescence, 18 h; TGF-beta stimulated, 500 pg/mL final; Potency, µM (doses to about 46.1 µM), without a hit: top-dose activity, negative = inhibition, most hits filed as inhibitors; 410,000 tested, 1.2% active; AID 588855; also: % is scaled to controls: 0 for no effect and ±100 for the full control effect; nearly all actives have a fitted effect of over 65% in size
#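 Read-out: total well GFP (ex488/em500-530) summed from mean per-cell fluorescence. Cells: HEPG2 CAGA-GFP, 1% FBS DMEM, 18 h at 37 degrees C with 500 pg/mL final TGF-beta. Unstimulated wells served as the full-inhibition control; stimulated DMSO wells = 0%.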
# Active calls of the source: *; i = inactive; ? = inconclusive; · = no result given; [ ] = dose if it differs, or a comment. Calls follow the shape of the dose curve; as a rule, active = well fitted curve in the direction sought with a large enough effect; inconclusive = small, poorly fitted or top-dose-only effect, or another doubt; inactive = no such curve, though single readings can be large; an effect the other way counts as inactive or inconclusive. Potency is read from the fitted curve at half-maximal effect.
SMILES,S2 tox,HepG2 viability,ATXN2 expr inh,DT40 TDP1 CPT,TDP1 cell noCPT,TGFb inhibitor
COc1ccc(CN2COc3ccc4c(-c5ccc(OC)cc5)cc(=O)oc4c3C2)cc1,i,-13.5%,-6.7%,9.2µM*,20.6µM*,28.6%
CCOC(=O)N1CCc2c(sc(NCc3ccc(OC)c(OC)c3OC)c2C(=O)Nc2ccc(OC)cc2OC)C1,i,-14.5%,-8.7%,?,16.4µM*,-34.1%
Cc1ccccc1Cn1cccc1/C=C1/C(=N)N2C=CSC2=NC1=O,?,-35.8%,-26.0%,18.4µM*,29.1µM*,189.2%
CC(=O)c1ccc(NC(=O)COC(=O)CCN2C(=O)c3cccc([N+](=O)[O-])c3C2=O)cc1,i,-2.4%,3.2%,-12.7%,-35.7%,7.1%
CC(=O)Nc1c(C)nn(-c2ccccc2)c1N1CCC(C(=O)NCc2cccc(F)c2)CC1,·,2.5%,·,-11.1%,-20.2%,-0.6%
C[C@H](NC(=O)c1nc[nH]c1C(=O)NCCCCCNC(=O)OC(C)(C)C)c1ccccc1,?,-21.9%,-12.2%,14.6µM*,16.4µM*,?
CCN(C[C@H]1N[C@@](CC)(C(=O)OC)[C@H]2C(=O)N(C)C(=O)[C@@H]12)S(=O)(=O)c1ccc(C)cc1,i,-9.6%,-6.7%,-9.4%,-15.2%,4.4%
O=C(NCC1(c2ccccc2)CCCC1)c1ccccc1,i,-8.3%,·,14.6µM*,11.6µM*,2.4%
CNc1ccccc(C(=O)/C=C/c2ccccc2OC)c1=O,?,-12.8%,?,18.4µM*,14.6µM*,?
O=C1NC(c2cccc3ccccc23)Nc2ccc(Cl)cc21 (centres undefined),?,-5.6%,?,0.461µM*,0.581µM*,3.98µM*
CCC1CN(CCNC(=O)c2cc(C)nn2CC)Cc2cc(OC)ccc2O1 (centres undefined),i,·,·,-2.5%[9.04 µM],?,·
Cc1ccc(OCC2Cn3c(nc4c3c(=O)[nH]c(=O)n4C)O2)cc1C (centres undefined),i,-21.3%,-38.3%,?,10.3µM*,38.4%
C/C(=N\NC(=O)c1csc2ccccc12)c1ccc(O)cc1,i,-20.8%,17.4%,?,9.2µM*,?
COCCNC(=O)c1sc2ncn(CC(=O)N3CCCCC3)c(=O)c2c1C,i,-23.4%,-4.3%,?,25.9µM*,-3.7%
Cc1ccc2nc(-c3ccccc3)cc(C(=O)N3CCN(S(=O)(=O)c4c(C)noc4C)CC3)c2c1,i,0.2%,-5.1%,?,23.1µM*,-1.1%
Cc1ccc(-c2cc(C(=O)NCc3cnn(C)c3C)c3cc(Br)ccc3n2)cc1,?,-15.5%,12.7%,?,?,?
CC1C(=O)N2CCCc3cc(NC(=O)c4ccccc4Br)cc1c32 (centres undefined),i,-6.9%,-1.7%,-2.7%,-7.9%,-3.5%
CCC(CO)NC(=O)c1ccccc1C(F)(F)F (centres undefined),i,2.0%,8.3%,6.1%,-3.6%,-4.7%
CCC(=O)O[C@]1(C(=O)CCl)[C@@H](C)C[C@H]2[C@@H]3C[C@H](F)C4=CC(=O)C=C[C@]4(C)[C@@]3(F)[C@@H](O)C[C@@]21C,·,·,·,?,18.8µM*,·
CCc1cc2ccccc2nc1SCC(=O)N1CCN(C(=O)c2ccco2)CC1,i,-13.7%,-1.0%,?,?,-17.8%
CS(=O)(=O)N1CCCCC1c1cc(C(=O)Nc2ccccc2Cl)no1 (centres undefined),i,-34.0%,17.5%,-22.3%,-27.2%,11.2%
Nc1nc(Nc2ccccc2)nc2c1ncn2[C@@H]1O[C@@H](CO)[C@H](O)[C@H]1O,·,·,·,10.6%,6.0%,·
CCC1(c2ccccc2)NC(=O)N(CC(=O)N(CC(=O)Nc2ccccc2C(F)(F)F)Cc2ccco2)C1=O (centres undefined),i,-3.7%,0.6%,-10.7%,-12.8%,-15.3%
O=C(N/N=C/c1ccccc1Cl)c1n[nH]c2c1CCCC2,i,-32.6%,·,-26.4%,?,4.5%
COc1ccc(-c2nc(CCNC(=O)c3ccccc3)cs2)cc1OC,·,-9.1%,·,23.1µM*,23.1µM*,-15.5%
SMILES,S2 tox,HepG2 viability,ATXN2 expr inh,DT40 TDP1 CPT,TDP1 cell noCPT,TGFb inhibitor
CCN(CC(=O)NCc1ccc(F)cc1)C(=O)/C=C/c1ccc(S(=O)(=O)N(CC)CC)cc1,i,-5.9%,-21.7%,23.1µM*,20.6µM*,3.9%
CCOC(=O)N1CCN(C(=O)c2ccc(Cn3c(=S)[nH]c4cc5c(cc4c3=O)OCO5)cc2)CC1,i,7.4%,-35.5%,23.1µM*,16.4µM*,22.8%
C=CCSc1nc(C)cc(/C=C\c2ccccc2)c1C#N,i,-27.2%,-11.3%,-23.0%,-8.5%,-0.6%
CCc1nnc2c3ccccc3nc(Nc3ccccc3OC)n12,i,-3.6%,-7.3%,-11.7%,?,4.1%
Cc1ccc(CNC(=O)C(C)C2Sc3ccccc3NC2=O)cc1 (centres undefined),i,-15.6%,-22.9%,-17.3%,-9.7%,-15.9%
COc1ccccc1NC(=O)c1ccccc1NS(C)(=O)=O,i,2.8%,-7.0%,?,14.6µM*,21.5%
Cn1nc(-c2ccc(C(=O)Nc3cccnc3)cc2)c2ccccc2c1=O,i,-0.3%,57.1%,?,-11.1%,1.3%
COc1cc(=O)n2c(c1C(=O)NC(C)c1ccco1)CCN(C(=O)c1ccc3c(c1)OCCO3)CC2 (centres undefined),i,·,·,-5.1%,-4.7%,·
O=C1CC[C@@H](CN(Cc2ccccc2)Cc2cn[nH]c2-c2cc3ccccc3o2)N1,i,1.8%,-17.8%,25.9µM*,16.4µM*,15.6%
COc1cc(C(C)=O)ccc1Oc1ncnc2c1cnn2-c1ccc(F)cc1,?,-0.1%,8.5%,?,9.2µM*,?
CCc1cccc(OCC2Cn3c(nc4c3c(=O)n(C)c(=O)n4C)O2)c1 (centres undefined),i,-42.9%,?,?,?,-19.2%
